Among the data in PubChem BioAssay AID1508600 (Functional Genomics Laboratory (NCATS/FGL), 2020) are z-score values, retold here.

Hit rate of the full screen: of about 53,000 sequences, about 3,700 (7%) were called active. Only a selection was taken, and actives are over-represented in it overall. Unmarked numbers belong to inactive results.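 Rule for the calls: active = gene knockdowns whose robust z-score for IL-1 alpha signal is at least 2 or at most -2, so actives lie on both sides; inactive = the rest.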

The nature of this assay: Components of the Cytosolic LPS Sensing Pathway: Gene Identification via Genome-wide siRNA Screen.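 Note: robust z of the log signal after scaling to non-targeting control siRNA wells of the plate.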 As to conditions: RAW264.7 macrophages, IL-1a HTRF, actives lie on both sides, screened at 100 nM (by protocol), cells primed 5 h with Pam3CSK4 first. Put shortly:
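IL-1a HTRF of supernatants after 24 hour LipidA transfection of Pam3CSK4-primed (5 hours) RAW264.7 cells, 48h post-siRNA transfection (100 nM). Scores: percent of plate negative-control median, then log-based robust z-score.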
In the case of GCUGGAUGGCCGUUUCAAATT against Fancd2os, the z-score is -0.00925.
With GGAGUGUGUAUGGAAAAUATT against Tll1 the figure was 0.0134; with GGAGAUUCUCCAUAACCUGTT against Rnf135, 2.29 (active).
Turning to GGUGGUUUAAGAAAUCAAATT against Dolpp1, the z-score is 0.34.
For GGGACUGUACCCAGUUUAATT against Ccl27a, the z-score was 1.62.
Next, GGUCGGGAUUUAAUUUGUATT against Bbs9: 0.978; GGGAAGCUAAUAAAAGCACTT against Rgs20: -0.902; CCAGUUUGCACAAGUUUUCTT against Fyco1: 1.94.
With GGCUGAUCCAUUUUCACAATT against Adam6a the figure was -2.77 (active); with CCUACUCGUCUCUUUCACCTT against Tlcd1, 0.158.
On to CCCAUGGUCACUUAUAUAUTT against Jarid2, for which the z-score is 0.109.
With GGAAUGUCGAAUUGAUUGUTT against Klrb1b the figure was 0.524.
Next, GGAAGUAUUGACGAGUGGGTT against Orai3: 0.0813; GCGUGGAGUCUUCAGUCAUTT against Vhl: -0.101.
With GCUGCUCUGCUAUAAGUAUTT against Kptn the figure was -0.269; with CGUUUUUCUCUAACUUACATT against Ldlrad3, 2.6 (active); with GCCUAUUGUCAGAAAAGUUTT against Usp4, -0.385.
As for GGAGCUGAACCUGAGCUAUTT against Tlr9, the z-score was -0.341.
Regarding GCAUUGUGCUUUUGACAACTT against Abca15, the z-score is -0.173.
Next, GGUGUUUAAUUGCUCACUATT against Gramd4: 1.13; GGGUCUACCACAUGUACAUTT against Slc16a6: 2.23 (active); GGAAAACAACAUGAUCGUGTT against Nadk: -0.137.
On to CCCUGAAACAAUGAAUACATT against Serpini1, for which the z-score is 0.325.
With GCUAUCCCUUUAUGUAACATT against Prl7b1 the figure was -0.224; with “GCUGGGUCCACAUGAAUCATT against Sucnr1”, 2.7 (active).
With GGUCAAUCUUUGGAGUAUUTT against Stk39 the figure was -0.129.
Turning to GCCUUUAAUACAUAGGCUUTT against Cxcl9, the z-score is -0.381.
With CCUACCUUCAUUCGCUUCGTT against Cpz the figure was 2.61 (active); with “GGCUUCCACGUAAUUGUCCTT against Six3os1”, 0.649; with GGGCUAUAUAUAUUUCCACTT against Asns, 2.75 (active).
With GCUACAACCUUGAGAAACUTT against Duoxa2 the figure was 0.706.
Next, GCUGAAGGAUCCCAUUAGATT against Cbx2: -1.68; GGAAAUCCAUGAGAAGGUGTT against Ctbp2: 0.732.
For the sequence GGGACCAAAGGAAACUUCATT against Eif2s3y, the z-score was -0.14.
In the case of GGUGAUUUCUAUCGAUUUUTT against Dhrs9, the z-score is 0.144.
Next, CCUGUUAAUUGAUUACCUUTT against Pla2r1: 1.03; GGAUUGCUUCACCACAUGUTT against Fes: 2.44 (active).
Next, GCACCUUCAACCAACAAGGTT against Dph3: -0.311; GGAAAAGAUGCCUGUAUUUTT against Sgcd: -0.422; “GGAAUCUAGAAGAAUCAUUTT against Gnao1”: -0.42.
With GGACUUCGUGAACAAGAUCTT against Grin2b the figure was -0.439; with GGACUUCAGUGAGGAUCAATT against Scg5, 0.866; with GGACCUGAACAAUAAGGUUTT against Tagap, -1.78.
Turning to GCUGUUUGAGGUCAUUCAUTT against Urb2, the z-score was 4.71 (active).
In the case of CGAAGUGACAAUAAAUCAGTT against Snapc5, the z-score is -0.0661.
With GGAUGCUUGUGCAAAGAUGTT against Anks1b the figure was 0.862; with GGCAAGAGUGAAUUUAAGATT against Nt5e, -0.292.
With GGACCAGCUGAAGAUGGGATT against Pced1b the figure was -1.1; with GGUUGUCUUGACACCCUACTT against Tnfrsf1b, -2.21 (active).
With GCCUGGUUUCUCCCUCAAATT against Pkmyt1 the figure was -0.567.
Consider CCAGCUAAAAAGAUGGUAGTT against Rreb1, for which the z-score was 0.319.
With GGCAGUCUUAUAAUUCAUCTT against Zfp944 the figure was -1.08; with GGUGAAUGAGGACUCUGGGTT against Dcps, -1.07; with GGUGAGCAAAGCCAAGAAGTT against Sgpl1, -1.42.
As for GGUCACACUUUCUUUGGAATT against Tcf25, the z-score was 0.775.
Next, GGCCCUAGAUGAGCACAAATT against Kcnh3: 2.48 (active); “GGAUAUCACUUGCUAUUCCTT against Abraxas2”: -0.406; GCAAAACCAAGUGAAUGUGTT against Plac1: -0.774.
As to GCAUUAAAAACCCUUUUUGTT against B230354K17Rik, the z-score is 1.68.
Next, CCGAAUCGUCCUAAACCAATT against Cyp11a1: 0.284; GCCUUCUGAUUCAUUUUCUTT against Naa38: 0.525; GGAGGAUCUUUCAAAGAGATT against Egfl8: 0.763.
Next, GAGACAUCCUCUUCACCAUTT against Olfr495: -1.25; GGCUACUGGAGCAAGUUUATT against Apoc3: 2.48 (active).
With GAGAACGCGUUUUUGGGACTT against Defa5 the figure was 1.66; with GGCAUAGGACUAGAAGCAGTT against Rsrc2, -1.54.
On to GGUGCUGAAGAUGCUGACGTT against Zfp503, for which the z-score was -1.46.
In the case of GGACGAUUCUUUUCUCCAGTT against Surf1, the z-score was -2.07 (active).
With GGGUUUCCACAGACAAUGUTT against V1rg10, the z-score was -0.837.
Next, GGGCUUGAAAUUGAAAUGUTT against Ccl9: -1.09; GGUAAUGAGGACAUGGAUCTT against Lyrm4: 0.467.
Next, GGCCCAGCAAAAAAAGAAGTT against Usp46: -0.397.
Take GCUGAUAAACAUCAGCUACTT against Zdhhc23: the z-score was 4.01 (active).
With GUACAAGCUCAAGUGCUCGTT against Casz1 the figure was -0.463; with GGAGAGUCAAGUCUUUUCUTT against Dnal4, 0.0546.
With GGCCUUUUGGCUUUGAUCUTT against Hoxb1, the z-score is -1.86.
As for GCAGAUAAGAGUUCAAAUCTT against Oxa1l, the z-score was -0.499.
Take GCCCAUUCUAAACAAAUAATT against Ptcd1: the z-score is -0.825.
Next, GGCCAAAGAGUUCAGCCUATT against Prrx2: -0.29; GGUAUCAGGUACCAACGACTT against Cpne6: 0.768.
Next, “GGUCUUCCUUGAACAUCAGTT against Fev”: -2.05 (active); GGAAACUUUAGCAUGAAUGTT against Hmgxb4: -0.335; GGAAGAAGCCACCAUGUACTT against Pbx4: -1.75.
In the case of “CCUAUAUGACAAAAGACAGTT against Glra2”, the z-score was -0.168.
On to GGACAAGUACGGAAAGCCCTT against Hdgfl2, for which the z-score was 0.196.
Consider GGAUUUGACCAGUAUAAGUTT against Ptgs2, for which the z-score is -1.05.
With GGAGGAUUCCCUCUAUAUUTT against Slc33a1 the figure was 0.118.
Next, GGUUCCUUUAACUUUGGUUTT against A730089K16Rik: 2.18 (active).
On to GGCAUGUCCAAGGAAUACUTT against Snrpg, for which the z-score was -1.4.
As to GGUUCAUCUGUACAAAAUCTT against Zfp110, the z-score is 0.708.
Next, GGUCCAGACAUUUGGAUACTT against Cav2: 0.428; GGCUUCCAUUACCAUGAUGTT against Olfr381: -0.318.
Next, GGAGAAAUUUCUGAGAAGATT against Slc51a: -1.24.
With CCCUAUCCUGUUCAUCUCUTT against Gpr50 the figure was 2.83 (active); with GGUAAUUAAAACCAUGGAGTT against Rex1bd, -0.0412; with GGACUUGCCACCCAGGAAATT against Apba3, -0.175.
For the sequence “GGUCUUCUACUCCUUCUCATT against Slc6a19”, the z-score was -2.09 (active).
With GGAGAAAUGAAGGUAUACATT against Cert1 the figure was -1.12.
With GCAGUUCUGGUUCUGUCUGTT against Nudcd3 the figure was -0.203; with GGCUCUGCUGGAUAUCAUGTT against Med24, -1.08.
With GGUUUUCACUAUUUCAACUTT against Olfr187 the figure was -1.06; with GCUCAGUACCGCACAACCATT against Dus3l, -0.827; with GGGUUAGGAUACCUCGACUTT against Arnt2, -2.5 (active).
On to “CGUAUAUCCGGUCAGAAGATT against Cnot4”, for which the z-score was 0.634.
With GCUUGAUUAUUGUGUGUCCTT against Olfr786 the figure was -1.53.
In the case of AAUUGAAGACUGUAAAUACTT against Sst, the z-score is 1.83.
Consider CCGUGAUAACAACAUUUGUTT against Olfr750, for which the z-score is -0.833.
